Screening data from PubChem BioAssay.
Sampled rows, rich in hits. Any-hit rate of the full collection: about 2.8%.
PG9 binder – binds the HIV-1 gp120 antibody PG9; inhibition, % at 6.7 µM; AID 624416; TR-FRET gp120-PG9 antibody binding; actives 0.43% (n = 360,000); in the data active = inhibition above about 8.5%
Rev-erbA mod – Rev-erb alpha (human) modulation; Rev-erbα–FITC-DNA binding, fluorescence polarization, 90 min; activity, % at 10 µM; actives 0.79% (n = 370,000);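 active = activity above about 14%, limit read from the data; passing the limit was not always enough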
PP5 inh – blocks human protein phosphatase 5 activity. AID 1987. P53041. actives 0.18% (n = 320,000). purified PP5c, OMFP substrate fluorescence. inhibition, % at 6.7 µM;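 active = inhibition above the campaign's mean inhibition across all tested compounds plus 3 SD, cut at about 9.5% in these data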
KLK7 zymogen act – activators of human kallikrein-7 zymogen | actives 0.9% (n = 370,000) | AID 652039 | activation, % at 7 µM | purified proKLK7, EDANS-DABCYL substrate fluorescence; 100% is mature enzyme control, 0% vehicle;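 active = activation above the mean of all tested compounds plus 3 SD, computed per campaign excluding outliers beyond control limits, cut at about 13% in these data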
Target sequence (P49862 whole entry, looked up): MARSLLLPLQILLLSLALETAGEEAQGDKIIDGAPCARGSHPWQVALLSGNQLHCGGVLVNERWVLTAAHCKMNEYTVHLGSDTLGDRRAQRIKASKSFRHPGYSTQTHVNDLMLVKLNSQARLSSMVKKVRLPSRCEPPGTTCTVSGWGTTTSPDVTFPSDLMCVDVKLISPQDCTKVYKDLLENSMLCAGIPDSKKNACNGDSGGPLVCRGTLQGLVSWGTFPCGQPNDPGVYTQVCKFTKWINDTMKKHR
GASC-1 inh – human JMJD2C demethylase inhibition; Q9H3R0; GST-JMJD2C(1-420) H3K9me3 demethylation, DELFIA europium; inhibition, % at 2.35 µM; actives 0.069% (n = 330,000); AID 2099;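 active = more than half of a compound's replicate wells show inhibition beyond 50%, single wells judged on their own value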;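 note: signal counts dimethyl H3K9 product captured on neutravidin plate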
PP1 counter – PP1-alpha (human) inhibition in PP5 counter-screen | purified PP1alpha, OMFP fluorescence | inhibition, % at 6.7 µM | P62136 | actives 0.9% (n = 320,000);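 active = inhibition above the mean inhibition of all tested compounds plus 3 SD, computed separately for each screening campaign, cut at about 15% in these data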
Target sequence (P62136 whole entry, looked up): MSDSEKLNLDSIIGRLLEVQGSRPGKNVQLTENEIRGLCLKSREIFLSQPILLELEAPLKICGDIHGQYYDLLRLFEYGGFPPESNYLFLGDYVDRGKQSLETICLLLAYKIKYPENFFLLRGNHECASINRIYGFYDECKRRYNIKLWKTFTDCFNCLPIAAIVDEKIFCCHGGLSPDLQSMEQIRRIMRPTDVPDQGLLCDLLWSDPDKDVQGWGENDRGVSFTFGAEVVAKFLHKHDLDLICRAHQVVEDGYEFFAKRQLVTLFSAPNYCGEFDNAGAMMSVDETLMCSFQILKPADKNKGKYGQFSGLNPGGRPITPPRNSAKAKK
PP5 conf – confirmation of human PP5 phosphatase inhibitors; shares compounds with PP5 inh; Purified PP5, fluorogenic phosphatase substrate, fluorescence; inhibition, % at 6.7 µM; actives 22% (n = 460); AID 2331; in the data active = inhibition above about 9.5%
PP1 counter 3x – counter-screen for PP5 inhibitors: human PP1 phosphatase inhibition. AID 2355. inhibition, % at 6.7 µM. PP1 enzyme, fluorescent phosphatase substrate. shares compounds with PP5 inh. actives 4% (n = 460); in the data active = inhibition above about 16%
Hits are given with their value; - = inactive; . = not tested or not shown.

SMILES	PG9 binder	Rev-erbA mod	PP5 inh	KLK7 zymogen act	GASC-1 inh	PP1 counter	PP5 conf	PP1 counter 3x
Cc1ccc(NC(=O)Cc2ccc(F)cc2)c(S(=O)(=O)N2CCOCC2)c1	.	-	.	-	.	.	.	.
O=C1CCC(C(=O)OCC(=O)Nc2ccccc2Br)=NN1	-	-	.	-	.	.	.	.
CCOC(=O)CNC(=O)c1cc(C)oc1C	.	.	14.2	.	-	-	-	-
CN1CCN(CC(=O)NN(Cc2ccccc2)c2ccccc2)CC1	-	-	12	-	-	-	-	-
CCNCc1cc(Br)c(OCC(=O)Nc2ccccc2)c(OC)c1	-	-	9.9	-	-	-	-	-
Cc1c(N=c2c(=O)c3ccccc3c2=O)c(=O)n(-c2ccccc2)n1C	.	.	13	.	-	-	35	-
Cc1[nH]n(-c2ccccc2)c(=O)c1/C=N/Nc1nncc(-c2ccccc2)n1	-	.	-	-	-	17.0	.	.
C#CCOCCOCCOCCNc1nc(N2CCN(C(=O)[C@H]([C@@H](C)CC)n3cc(CCCCN)nn3)CC2)nc(N2CCN(C(=O)[C@H](Cc3ccc(O)cc3)n3cc(CCO)nn3)CC2)n1	.	-	.	.	.	.	.	.
COc1ccccc1CNC(=O)c1cc(-c2ccccc2)nn1CC1CC(c2cccnc2)=NO1 (stereo not drawn)	-	-	-	-	57.3	-	.	.
COc1cc(C=O)ccc1OCCSc1ccc(Cl)cc1	-	-	15	-	-	-	-	-
C#CCOCCOCCOCCNc1nc(N2CCN(C(=O)[C@H](Cc3ccc(O)cc3)n3cc([C@@H](N)C(C)CC)nn3)CC2)nc(N2CCN(C(=O)[C@H](Cc3cc4ccccc4[nH]3)n3cc([C@@H](N)C(C)CC)nn3)CC2)n1 (stereo partly drawn)	.	.	-	.	-	16.6	.	.
O=C(CN1CCN(Cc2ccccc2)CC1)Nc1cccc(Cl)c1	-	-	-	-	-	-	.	.
O=C(CSc1nnc(-c2cccs2)o1)NCC1CN(Cc2ccccc2)CCO1 (stereo not drawn)	-	-	19.2	-	-	-	-	-
CCOC(=O)N(C)C[C@H]1OCc2cnnn2CCCC(=O)N([C@H](C)CO)C[C@@H]1C	-	-	.	-	.	.	.	.
O=C(Cc1ccc(S(=O)(=O)N2CCOCC2)s1)Nc1cc(C(F)(F)F)cc(C(F)(F)F)c1	-	-	9.7	-	-	-	13	-
COc1cc(/C=C2/C(=O)N(c3ccc([N+](=O)[O-])cc3)N=C2N2CCOCC2)ccc1O	-	-	16	-	-	-	-	-
CCOc1cc(CNCC2CCCO2)cc(Br)c1OCC(N)=O (stereo not drawn)	-	-	-	-	-	17.1	.	.
CSc1nc2ccccc2n1CC(=O)Nc1ccc(C)c(C)c1	-	-	-	-	-	-	.	.
Cc1[nH]n(-c2ccccc2)c(=O)c1C=Nc1cccc2cccnc12	-	-	-	-	-	15.7	.	.
CCOc1cc(/C=C2\C(=O)N(c3ccc(C(N)=O)cc3)N=C2C)ccc1OC(=O)c1cccs1	.	.	12.1	.	-	-	-	-
COC(=O)c1ccc(CC2(C)C(=O)Nc3ccc(OC(F)(F)F)cc32)o1 (stereo not drawn)	-	-	.	-	.	.	.	.
CCOC(=O)c1c(NC(=O)C2CCCO2)sc(C)c1C (stereo not drawn)	-	-	-	-	-	-	.	.
O=C(OCc1cc2ccccc2[nH]c1=O)c1ccccn1	-	-	-	-	-	-	.	.
CC(=O)OCCC(CC(C)C)NC(=O)[C@H](CC(C)C)NC(=O)OCc1ccccc1 (stereo partly drawn)	.	-	.	.	.	.	.	.
COc1ccc(CNC(=O)O[C@H]2CC[C@@]34CCCN3C(=O)CCC[C@H]4[C@H]2C)cc1OC	.	-	.	.	.	.	.	.
SMILES	PG9 binder	Rev-erbA mod	PP5 inh	KLK7 zymogen act	GASC-1 inh	PP1 counter	PP5 conf	PP1 counter 3x
COc1cc2c(cc1OC)CN(CC(=O)Nc1cccc(C)c1)CC2	-	-	-	-	-	-	.	.
O=C(NNC(=O)c1ccc[nH]1)Nc1cc(Cl)cc(Cl)c1	-	-	15.8	-	-	-	-	-
CCCCC1(C)NC(=O)c2c(C)sc(C(=O)OCC)c2N1 (stereo not drawn)	-	-	-	-	-	-	.	.
O=C(NC(=S)Nc1ccccc1[N+](=O)[O-])c1ccccc1Cl	-	-	-	-	-	-	.	.
C=CCN1C=C2C(=O)C(C)(OC(=O)CCC(=O)OC)C(=O)C(Br)=C2C=C1c1ccc(OC)cc1 (stereo not drawn)	.	.	12	.	-	-	38	18
CCC(=O)Nc1cccc(NC(=O)CSc2nnc(-c3ccc(NS(C)(=O)=O)cc3)n2CC)c1	-	-	9.7	-	-	-	-	-
COc1ccc(C2C3=C(CC(C)(C)CC3=O)Oc3ncn(Cc4ccccc4)c(=N)c32)cc1 (stereo not drawn)	-	-	11	-	-	-	-	-
Cc1ccc(NC(=O)c2ccccc2F)cc1S(=O)(=O)N1CCCCCC1	-	-	11	-	-	-	-	-
Cn1nc(C(=O)OCC(=O)Nc2cc(Cl)ccc2C#N)c2ccccc2c1=O	-	-	-	-	-	-	.	.
COc1ccc(C2=NN(C(=O)CN3CCCCC3)C(c3ccc(OC)cc3)C2)cc1 (stereo not drawn)	-	-	17	-	-	-	-	-
CCCCNc1c(-c2ccc(OC)c(SC(C)CC)c2)nc2cnccn12 (stereo not drawn)	-	-	.	-	.	.	.	.
Cc1ccc(-c2nc(C(=O)NCCCN3CCOCC3)cc3c2[nH]c2ccccc23)cc1	-	-	-	-	-	15.3	.	.
CCCC[C@H]1C2CC(OC(=O)NCCCc3ccccc3)C(C2)[C@H]2CCCCN21 (stereo partly drawn)	.	-	.	-	.	.	.	.
O=C(O)c1ccc(S(=O)(=O)/N=C2\C=C(Nc3ccccc3F)C(=O)c3ccccc32)cc1	-	-	9.6	-	-	-	42	-
COC[C@@H]1CCCN1c1ccc2c(c1)O[C@@H]1CCN(C1)S2(=O)=O	.	-	.	-	.	.	.	.
CCOC(=O)[C@@]12CCCC=C1N(CCc1ccc(Cl)cc1)C(=O)[C@H]2CC(=O)N1CCOCC1	.	-	.	-	.	.	.	.
COc1ccccc1N1C(=O)C2C(C(=O)c3ccccc3)=NN(c3ccccc3)C2C1=O (stereo not drawn)	-	-	-	-	-	-	.	.
Cc1cc2sc3ccccc3c(=O)c2c(C)c1O	-	-	-	-	-	-	.	.
O=C(NCc1ccccc1)[C@@H]1CCCN1C(=O)[C@H]1CCCN1C(=O)N1CCCCC1	-	-	.	-	.	.	.	.
Cc1cccc(N2CCN(S(=O)(=O)c3ccc4[nH]c(=O)ccc4c3)CC2)c1C	-	-	-	-	-	16.2	.	.
CC(=O)Nc1ccc(NC2=C/C(=N/S(=O)(=O)c3cccs3)c3ccccc3C2=O)cc1	-	-	14	-	-	-	32	-
Oc1ccccc1/C=N/Nc1cc(N2CCCC2)nc(N2CCCC2)n1	-	-	14	-	-	-	44	-
